ALR H2O2 inh = inhibitors of human ALR sulfhydryl oxidase, primary screen, biochemical, H2O2 detection, HRP-luminol luminescence, single point. FAD-linked sulfhydryl oxidase ALR (Homo sapiens), P55789. purified ALR, DTT oxidation. inhibition, % (test concentration not listed). 290,000 compounds, 3.8% hits;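 active = mean replicate inhibition above about 79%, with every replicate also reaching it, limit read from the data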
Cardio protect = cardioprotection against H2O2-induced cell death, primary screen, uHTS, H9c2 cells, ATPLite luminescence | H9c2 cardiomyocytes, H2O2 injury protection, 2 h | 360,000 compounds, 0.63% hits | AID 588492, 2011 | protection from H2O2 cell death, % at 20 µM;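 active = compounds giving at least 50% protection of heart cells from peroxide-induced death in the single-dose screen, raw or plate-pattern-corrected value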
UBC9 SUMO inh = inhibitors of in vitro SUMOylation cascade, primary screen, biochemical, HTRF, uHTS | HTRF SUMOylation assay, SAE1/SAE2 + UBC9 | inhibition, % at 35 µM | 290,000 compounds, 0.36% hits | AID 2006, 2009; in the data active = inhibition above about 50%, passing the limit was not always enough
NTR1 agonist = agonists of human NTR1, primary screen, imaging, U2OS cells, beta-arrestin-GFP, high content. NTR1-U2OS beta-arrestin-GFP spot imaging, agonist mode. Neurotensin receptor type 1 (Homo sapiens), P30989. 330,000 compounds, 0.17% hits. activation, % at 20 µM. AID 493036, 2011;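 active = activation at or above 40% of the spot to cytoplasm intensity ratio, with at least 20 cells analyzed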
Target sequence (P30989 whole entry, looked up): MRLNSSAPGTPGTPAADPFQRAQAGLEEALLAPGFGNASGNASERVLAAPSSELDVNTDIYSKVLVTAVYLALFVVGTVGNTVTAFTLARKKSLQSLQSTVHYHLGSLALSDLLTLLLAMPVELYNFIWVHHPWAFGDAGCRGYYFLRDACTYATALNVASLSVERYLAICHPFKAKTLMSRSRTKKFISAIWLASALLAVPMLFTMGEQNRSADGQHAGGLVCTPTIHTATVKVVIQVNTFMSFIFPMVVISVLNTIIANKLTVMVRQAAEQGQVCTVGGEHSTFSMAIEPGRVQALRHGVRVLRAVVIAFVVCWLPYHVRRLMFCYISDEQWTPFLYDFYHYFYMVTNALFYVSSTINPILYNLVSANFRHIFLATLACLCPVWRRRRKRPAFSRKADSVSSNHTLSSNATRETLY
A number is an active result; ! = a repeat was not active. Only some compounds are listed: those with a hit (about 3.9% of all), similar ones and a draw of the others.

What do the screens show for `Cc1nn(C(C)C(=O)NCc2ccco2)c(C)c1[N+](=O)[O-]` (stereo not given)?
Cardio protect: inactive; UBC9 SUMO inh: inactive; NTR1 agonist: inactive

How did Cc1nn(C)c(Cl)c1C(=O)NCC(=O)NCc1ccccc1 do in these assays?
ALR H2O2 inh: inactive; Cardio protect: inactive; UBC9 SUMO inh: inactive; NTR1 agonist: inactive

What do the screens show for `Cc1nnc(SCc2nc3sc4c(c3c(=O)[nH]2)CCCC4)[nH]c1=O`?
ALR H2O2 inh: 98.4; Cardio protect: inactive; UBC9 SUMO inh: inactive; NTR1 agonist: inactive

What do the screens show for `CCOc1ccc2nc(NCCO)[nH]c2c1`?
ALR H2O2 inh: inactive; Cardio protect: inactive; UBC9 SUMO inh: inactive; NTR1 agonist: inactive

Results for CC(=O)NC1C(=O)N=C(SCC(=O)Nc2ccc(C(F)(F)F)cc2Cl)NC1=O (stereo not given) ?
ALR H2O2 inh: 98; Cardio protect: inactive; UBC9 SUMO inh: inactive; NTR1 agonist: inactive

What do the screens show for `COc1cc([C@H]2Oc3cc([C@H]4Oc5cc(O)cc(O)c5C(=O)[C@@H]4O)ccc3O[C@@H]2CO)ccc1O`?
ALR H2O2 inh: 99; Cardio protect: inactive; UBC9 SUMO inh: inactive; NTR1 agonist: inactive

How did Cc1ccc(C(=O)OCC(=O)N2CCC(Cc3ccccc3)CC2)cc1N do in these assays?
ALR H2O2 inh: inactive; Cardio protect: inactive; UBC9 SUMO inh: inactive; NTR1 agonist: inactive

Results for Cc1ccc(NC(=S)NCCCN2CCOCC2)cc1 ?
ALR H2O2 inh: inactive; Cardio protect: inactive; UBC9 SUMO inh: inactive; NTR1 agonist: inactive

Results for COc1ccc([N+](=O)[O-])cc1NC1CCCCC1 ?
ALR H2O2 inh: 98.8; Cardio protect: inactive; UBC9 SUMO inh: inactive; NTR1 agonist: inactive

How did O=C(NC(=S)NCc1ccncc1)c1ccccc1 do in these assays?
ALR H2O2 inh: 93.7; Cardio protect: inactive; UBC9 SUMO inh: inactive; NTR1 agonist: inactive

What do the screens show for `C=CCc1cc(OC)ccc1OCC(O)CN1CCN(c2ccc(OC)cc2)CC1` (stereo not given)?
ALR H2O2 inh: 79!; Cardio protect: inactive; UBC9 SUMO inh: inactive; NTR1 agonist: inactive

How did Cc1ccc(CSCC(=O)Nc2c(C)n(C)n(-c3ccccc3)c2=O)cc1 do in these assays?
ALR H2O2 inh: inactive; Cardio protect: inactive; UBC9 SUMO inh: inactive; NTR1 agonist: inactive

What do the screens show for `CCOc1ccc(NC(C)c2cc(Cl)ccc2O)cc1` (stereo not given)?
ALR H2O2 inh: 99; Cardio protect: inactive; UBC9 SUMO inh: inactive; NTR1 agonist: inactive

How did Cn1c(Sc2ccc(C(=O)O)cc2[N+](=O)[O-])nnc1-c1ccccc1 do in these assays?
ALR H2O2 inh: inactive; Cardio protect: inactive; UBC9 SUMO inh: inactive; NTR1 agonist: inactive

What do the screens show for `O=C(NC1CCN(Cc2ccccc2)CC1)c1cccc(S(=O)(=O)Nc2ccc(SC(F)F)cc2)c1`?
ALR H2O2 inh: 99; Cardio protect: inactive; NTR1 agonist: inactive

What do the screens show for `Cc1ccc(NC(=O)CSC2=C(C#N)C(c3ccco3)CC(=O)N2)cc1` (stereo not given)?
ALR H2O2 inh: 98.5; Cardio protect: inactive; UBC9 SUMO inh: inactive; NTR1 agonist: inactive

Results for CCOC(=S)SCC(=O)Nc1nc(-c2ccc(Br)cc2)cs1 ?
ALR H2O2 inh: 99; Cardio protect: inactive; UBC9 SUMO inh: inactive; NTR1 agonist: inactive

How did O=C(Cn1nnc(-c2ccccc2)n1)OCc1ccccc1 do in these assays?
ALR H2O2 inh: inactive; Cardio protect: inactive; UBC9 SUMO inh: inactive; NTR1 agonist: inactive

Results for COc1ccc(-c2ccc(=O)n(CC(=O)Nc3cccc(O)c3)n2)cc1OC ?
ALR H2O2 inh: inactive; Cardio protect: inactive; NTR1 agonist: inactive

Results for CCOC(=O)c1sc(NC(=O)Nc2ccc(Cl)cc2)cc1C ?
ALR H2O2 inh: inactive; Cardio protect: inactive; UBC9 SUMO inh: inactive; NTR1 agonist: inactive

What do the screens show for `COc1ccc(-n2c(C)cc(C(=O)CSc3nn4c(=O)c(C(C)(C)C)nnc4s3)c2C)cc1`?
ALR H2O2 inh: inactive; Cardio protect: inactive; UBC9 SUMO inh: inactive; NTR1 agonist: inactive

What do the screens show for `COc1cc(/C=N/Nc2ccc(F)cc2F)cc(OC)c1O`?
ALR H2O2 inh: 99.2; Cardio protect: inactive; UBC9 SUMO inh: inactive; NTR1 agonist: inactive

What do the screens show for `Cc1snc(S(=O)(=O)/C(C#N)=N/Nc2cccc(C(F)(F)F)c2)c1C#N`?
Cardio protect: inactive; UBC9 SUMO inh: inactive; NTR1 agonist: inactive

Screening data deposited in PubChem BioAssay by several laboratories.
